Source: PubChem (Broad Institute)
Sampled rows, rich in hits. Any-hit rate of the full collection: about 8.1%.
MITF inh: inhibitors of MITF; TRPM1 promoter luciferase, luminescence, 24 h; inhibition, % (test concentration not listed); 0.28% of 37,000 active; in the data active means inhibition above about 85%; inconclusive means no clear call, values can overlap the other calls; inactive means below about 68%;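 further: human melanocyte line stably carrying TRPM1 promoter luciferase reporter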
NOMO-1 viab: STK33 inhibitor candidate reducing NOMO-1 cell viability. 7.5% of 37,000 active. NOMO-1 AML viability, CellTiter-Glo luminescence, 72 h. inhibition, % (test concentration not listed); in the data active means inhibition above about 80%; inconclusive means no clear call, values can overlap the other calls
Shh pathway inh: blocks Sonic Hedgehog signaling. Shh-LIGHT2 Gli-luciferase reporter, 30 h. inhibition, % (no concentration beside the values). 2.1% of 22,000 active;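 active means mean inhibition across valid replicates above about 65%, limit read from the data; inconclusive means mean under the limit, yet half or more replicates past it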;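 further: pathway switched on by Shh-conditioned medium diluted 1 in 25 in low serum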
Numbers without * were called inactive; ? = inconclusive; nt = no result shown.

SMILES | MITF inh | NOMO-1 viab | Shh pathway inh
CCOC(=O)Nc1cccc(NC(=O)CC2c3ccccc3Oc3ccccc32)c1 | 89.0* | 71.8 | nt
C[C@H]1CN([C@@H](C)CO)C(=O)Cc2cc(NC(=O)CCC(F)(F)F)ccc2O[C@H]1CN(C)S(=O)(=O)c1ccccc1 | 7.3 | ? | 31.5
C[C@@H]1CN([C@H](C)CO)C(=O)c2cccc(NS(=O)(=O)c3ccc(F)cc3)c2O[C@H]1CN(C)CC1CCCCC1 | 10.2 | 13.4 | ?
CCCn1c2ccccc2c2nnc(SCC(=O)O)nc21 | 5.9 | 9.2 | nt
CC(C)C[C@](CC(=O)OCc1ccc(O[C@@H]2O[C@H](CO)[C@@H](O)[C@H](O)[C@H]2O)cc1)(O[C@@H]1O[C@H](CO)[C@@H](O)[C@H](O)[C@H]1O)C(=O)OCc1ccc(O[C@@H]2O[C@H](CO)[C@@H](O)[C@H](O)[C@H]2O)cc1 | 12.5 | 94.9* | 13.0
Cc1coc(C)c1C(=O)CC1(O)C(=O)Nc2ccc(Br)cc21 (centres undefined) | 28.5 | 15.2 | nt
Cc1ccc(S(=O)(=O)N(C)C[C@H]2Oc3ccc(NC(=O)Nc4ccc(C(F)(F)F)cc4)cc3C(=O)N([C@@H](C)CO)C[C@H]2C)cc1 | 99.9* | 118.6* | 45.6
C[C@H](CO)N1C[C@H](C)[C@H](CN(C)Cc2ccc(C(=O)O)cc2)Oc2c(NC(=O)c3nc4ccccc4s3)cccc2C1=O | -19.4 | 20.6 | -12.4
C=C(C(=O)O)C(O)CCC1(C)C2CC3C(C2)C31C (centres undefined) | 11.8 | 8.6 | -13.9
Cc1cccc(-c2noc(CN(C(=O)c3ccc([N+](=O)[O-])c(C)c3)C(C)C)n2)c1 | 39.7 | 131.7* | nt
C[C@H]1CN([C@@H](C)CO)C(=O)Cc2cc(NC(=O)CCC(F)(F)F)ccc2O[C@@H]1CN(C)Cc1ccc(C(=O)Nc2ccccc2N)cc1 | 5.2 | 43.4 | nt
COc1ccc(N(CC(=O)Nc2ccccc2Br)S(C)(=O)=O)cc1OC | -10.3 | 3.0 | nt
C[C@@H]1CN([C@@H](C)CO)C(=O)c2cccc(NC(=O)c3ccc(-c4nccs4)cc3)c2O[C@@H]1CN(C)Cc1ccc(C(=O)Nc2ccccc2N)cc1 | 59.8 | 141.3* | nt
C[C@@H]1CN([C@@H](C)CO)C(=O)c2cc(NC(=O)Cc3cn(C)c4ccccc34)ccc2O[C@@H]1CN(C)Cc1ccncc1 | 23.4 | 31.5 | 20.0
O=C(c1nn2c(C(F)(F)F)cc(-c3cccs3)nc2c1Cl)N1CCCc2ccccc21 | -18.9 | 107.4* | 46.7
CC(=O)c1ccccc1OC(=O)CCN1C(=O)C2C3c4ccccc4C(c4ccccc43)C2C1=O (centres undefined) | -15.0 | 15.8 | nt
CCn1c(SCC(=O)Nc2cc(C(F)(F)F)cc(C(F)(F)F)c2)nnc1-c1ccncc1 | -40.2 | 38.9 | nt
C[C@@H]1CN([C@H](C)CO)C(=O)c2cccc(NC(=O)Nc3ccc(F)cc3)c2O[C@H]1CN(C)Cc1ccc(C(=O)Nc2ccccc2N)cc1 | 10.8 | 127.2* | nt
O=C1N(c2cccc(Cl)c2)C(=Nc2cccc(Cl)c2)SC12CC2 | 11.9 | 114.3* | -19.4
Nc1cc(N)nc(SCC(=O)N2CCN(c3ccc(Cl)cc3)CC2)n1 | -3.2 | 34.0 | nt
C[C@H](CO)N1C[C@H](C)[C@@H](CN(C)Cc2ccc(C(=O)Nc3ccccc3N)cc2)Oc2ccc(NS(=O)(=O)c3ccc(F)cc3)cc2C1=O | -13.1 | 48.4 | nt
C[C@H](CO)N1C[C@H](C)[C@H](CN(C)Cc2ccc(-c3ccccc3)cc2)Oc2ccc(NC(=O)CCCCCC(=O)Nc3ccccc3N)cc2CC1=O | 44.7 | 139.2* | nt
Cc1ccc(C(=O)N(CC(N)=O)CC(N)=O)cc1 | -11.6 | -2.9 | nt
C[C@H]1CN([C@@H](C)CO)C(=O)c2cc(NC(=O)Nc3ccc(C(F)(F)F)cc3)ccc2O[C@H]1CN(C)Cc1ccc(C(F)(F)F)cc1 | 32.8 | 115.2* | -23.3
Cc1sc2nc(C(=O)Oc3ccc(F)cc3)cc(N)c2c1C | 36.1 | 13.3 | -51.5
SMILES | MITF inh | NOMO-1 viab | Shh pathway inh
O=C1C2=C(NC(=S)NC2c2ccccc2)c2ccccc21 (centres undefined) | 60.3 | 114.3* | 16.1
Cc1cc2c(c(=O)n1CC1CCCO1)C(c1cccs1)C(C#N)=C(N)O2 (centres undefined) | -10.3 | 11.0 | nt
Cc1c(C2CCN(CCc3ccccc3)CC2)noc1-c1ccc(Cl)cc1 | -1.2 | 92.9* | 77.2*
O=C(CSc1n[nH]c(-c2ccc(Cl)cc2)n1)c1ccc(Br)cc1 | 1.3 | 30.4 | nt
O=C(CSc1nnc(-c2cccc(Br)c2)n1-c1ccccc1)Nc1ccc(Cl)cc1 | 4.7 | -4.0 | nt
C[C@H]1CN([C@@H](C)CO)C(=O)c2cc(NC(=O)Nc3ccccc3)ccc2O[C@H]1CN(C)Cc1ccc(C(=O)Nc2ccccc2N)cc1 | 8.1 | ? | nt
Cc1noc(C)c1S(=O)(=O)Nc1ccc2c(c1)C(=O)N([C@@H](C)CO)C[C@@H](C)[C@H](CN(C)Cc1ccc(C(=O)Nc3ccccc3N)cc1)O2 | -16.0 | 11.7 | nt
COc1ccc(C)cc1NC(=O)C1CCCN(S(=O)(=O)c2ccc(C)cc2)C1 (centres undefined) | 6.1 | 17.4 | nt
Cc1cc(C(=O)Nc2cccc3c2O[C@H](CN(C)Cc2ccc(C(=O)Nc4ccccc4N)cc2)[C@H](C)CN([C@@H](C)CO)C3=O)n(C)n1 | 5.3 | 128.0* | nt
O=[N+]([O-])c1ccc2nc(CSc3ncnc4ccccc34)[nH]c2c1 | 13.3 | 20.1 | nt
Cc1cccc(NC(=O)CSc2nc(N)c(C#N)c(-c3ccc(F)cc3)c2C#N)c1 | 35.9 | ? | nt
O=C(c1cccc2ccccc12)N1CCc2ccccc21 | 55.4 | 42.6 | 54.0
C[C@H](CO)N1C[C@H](C)[C@H](CN(C)Cc2ccc(Oc3ccccc3)cc2)Oc2c(NC(=O)Nc3ccc4c(c3)OCO4)cccc2C1=O | 2.6 | 116.3* | 15.7
C[C@H]1CN([C@@H](C)CO)C(=O)c2cccc(NS(=O)(=O)c3ccc(F)cc3)c2O[C@H]1CN(C)Cc1ccccc1 | -0.2 | 6.2 | 7.1
C[C@@H]1CN([C@H](C)CO)C(=O)c2cc(NC(=O)NC3CCCCC3)ccc2O[C@@H]1CN(C)Cc1ccccc1 | 1.0 | 18.2 | nt
O=C(CC(=O)c1ccc(O)cc1)OC[C@H]1O[C@@H](Oc2ccc(O)cc2)[C@H](OC(=O)c2ccc(O)cc2)[C@@H](O)[C@@H]1O | nt | nt | -7.7
C[C@@H]1CCCCO[C@H](CN(C)S(=O)(=O)c2ccccc2)[C@@H](C)CN([C@H](C)CO)C(=O)c2cc(NC(=O)c3ccccc3)ccc2O1 | 3.4 | 3.6 | 4.5
CSc1sc(C#N)c2c1C(=O)CC(c1ccccc1)C2 (centres undefined) | 11.2 | 18.7 | 86.5*
C[C@@H]1CN([C@H](C)CO)C(=O)Cc2cc(NC(=O)C3CCCCC3)ccc2O[C@@H]1CN(C)Cc1ccc(C(=O)Nc2ccccc2N)cc1 | -4.5 | ? | nt
COC(=O)Nc1nc2ccc(SC(C)C)cc2[nH]1 | 4.1 | 118.1* | -71.6
